Records with an inconclusive call do not appear. The source made the active and inactive calls. Calls come from the whole dose curve; as a rule, active = well fitted inhibition curve with a large enough effect in the repeat runs; inconclusive = weak or mixed curves; inactive = no such curve, though single readings can be large or run the other way.
% is set by controls: 0 for no effect and ±100 for the full control effect; potency is the fitted concentration of half-maximal effect.

Chain of Cytochrome P450 2C9 (Homo sapiens) (P11712 whole entry, looked up): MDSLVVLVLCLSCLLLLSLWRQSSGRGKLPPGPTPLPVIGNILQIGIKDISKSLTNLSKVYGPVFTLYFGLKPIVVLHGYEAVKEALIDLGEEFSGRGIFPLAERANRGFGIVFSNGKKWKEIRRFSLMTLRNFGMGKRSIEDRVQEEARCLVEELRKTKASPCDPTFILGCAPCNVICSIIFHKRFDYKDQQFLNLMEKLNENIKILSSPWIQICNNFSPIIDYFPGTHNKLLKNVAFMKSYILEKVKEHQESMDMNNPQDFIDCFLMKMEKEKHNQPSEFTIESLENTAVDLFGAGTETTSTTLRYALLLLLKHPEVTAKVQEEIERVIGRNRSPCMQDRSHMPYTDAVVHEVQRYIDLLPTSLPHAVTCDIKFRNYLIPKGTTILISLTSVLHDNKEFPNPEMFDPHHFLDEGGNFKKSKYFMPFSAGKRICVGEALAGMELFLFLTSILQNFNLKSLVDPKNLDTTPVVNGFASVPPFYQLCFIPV

For this test, the target named is Cytochrome P450 2C9 (Homo sapiens) (UniProt P11712). Kind of test: Cytochrome P450 family 2 subfamily C member 9 (CYP2C9) small molecule antagonists: luciferase biochemical (cell-free) qHTS assay (AID 1645842). Note: nearly all actives have a fitted effect of over 55% in size. The settings on record: P450-Glo CYP2C9 enzyme assay, luciferin luminescence; series mostly up to 57.4 µM; activity change, negative = inhibition: at the top concentration. As for the experimental part:
National Center for Advancing Translational Sciences [NCATS] Assay Overview: Cytochrome P450 (CYP) enzymes are membrane-bound hemeproteins that play a key role in metabolism of drugs and xenobiotics. Assaying the effect of chemicals on CYP isozymes is useful to minimize the adverse drug reactions and toxicities in drug development process. Chemical compounds were tested for their effect on CYP enzyme activities by using P450-Glo (TM) screening systems (Promega Corporation, Madison, WI). These systems provide a luminescent method containing proluciferin substrates and are converted to luciferin products by CYP isozymes. The luciferin products formed are detected with a luciferin detection reagent, and the amount of light produced is proportional to CYP activity. P450-Glo (TM) CYP2C9 screening system (Catalog. No. V9790) was used to detect the compounds that interfere in CYP2C9 activity.
Assay Protocol Summary: Two ul of enzyme-substrate mix supplemented with 0.4% Bovine Serum Albumin was dispensed into medium binding white/solid 1536-well plates (Greiner Bio-One North America Inc., Monroe, NC) using a Flying Reagent Dispenser (FRD, Aurora Discovery, San Diego, CA). […] The assay plates were incubated at room temperature for 10 min. Then 2 ul of NADPH regeneration solution was added to each well of the assay plates using an FRD and incubated at 37C for 1 h. The reaction was stopped by adding 4 ul of detection reagent using an FRD and after 20 min incubation at room temperature, the luminescence signal was measured using a ViewLux plate reader (Perkin Elmer, Shelton, CT). Data were expressed as relative luminescence units.
A general note: Quantitative high-throughput screening tests each substance at several concentrations.
In the case of `O=c1cc[nH]c(=S)[nH]1`, the “activity change, negative = inhibition” value was -28.2% (inactive).

Take `N[C@@H](CSSC[C@H](N)C(=O)O)C(=O)O`: the activity change, negative = inhibition is 15.4% [at 0.91 µM] (inactive).

Consider `NC(=O)NC(=O)Cc1ccccc1`, for which the “activity change, negative = inhibition” value was 26.9% (inactive).

In the case of `CC(C)(C)C(=O)C(Oc1ccc(Cl)cc1)n1ccnc1` (stereo not given), the Potency is 2.75 µM (active).

Regarding `CNCCCC1c2ccccc2C=Cc2ccccc21`, the “activity change, negative = inhibition” value is 8.39% (inactive).

`O=c1[nH]cnc2c1ncn2[C@@H]1O[C@H](CO)[C@@H](O)[C@H]1O`: the “activity change, negative = inhibition” value was 11.4% (inactive).

As to `Cc1ncc(COP(=O)(O)O)c(C=O)c1O`, the “activity change, negative = inhibition” value was 12% (inactive).

Take `Cc1ccc(C(C)C)cc2c(C)ccc1-2`: the “activity change, negative = inhibition” value was -22.7% (inactive).

In the case of `COCCOC(=O)C1=C(C)NC(C)=C(C(=O)OC/C=C/c2ccccc2)C1c1cccc([N+](=O)[O-])c1` (stereo not given), the Potency is 0.0617 µM (active).

Regarding `O=C1Nc2ccc(Cl)cc2[C@@](C#CC2CC2)(C(F)(F)F)O1`, the Potency is 17.4 µM (active).

On to `Cc1cc2nc3c(=O)[nH]c(=O)nc-3n(C[C@H](O)[C@H](O)[C@H](O)CO)c2cc1C`, for which the “activity change, negative = inhibition” value is -2.71% [at 23.9 µM] (inactive).

Regarding `Nc1cc(=O)[nH]c(N)n1`, the “activity change, negative = inhibition” value is 2.11% (inactive).

`CN(C)CCOC(C)(c1ccccc1)c1ccccn1` (stereo not given): the “activity change, negative = inhibition” value is 13.2% (inactive).

With `Cc1cccc(C)c1NC(=O)CN(CC(=O)O)CC(=O)O`, the “activity change, negative = inhibition” value was 17.6% (inactive).

Turning to `C[C@]12CC[C@@H]3c4ccc(O)cc4CC[C@H]3[C@@H]1CC[C@@H]2OC(=O)CCC1CCCC1`, the Potency is 19 µM (active).

`Cc1cc(C(C#N)c2ccc(Cl)cc2)c(Cl)cc1NC(=O)c1cc(I)cc(I)c1O` (stereo not given): the Potency was 21.9 µM (active).

As to `C[C@H]1O[C@@H](n2cc(F)c(=O)[nH]c2=O)[C@H](O)[C@@H]1O`, the “activity change, negative = inhibition” value was 2.16% (inactive).

`CC1(C)Oc2ccc(C#N)cc2[C@@H](N2CCCC2=O)[C@@H]1O`: the “activity change, negative = inhibition” value was 4.72% (inactive).

For the compound `CC(C)(C)C(=O)NCCCC(=O)O`, the “activity change, negative = inhibition” value was 6.27% (inactive).

For `O=Cc1ccccc1C=O`, the “activity change, negative = inhibition” value was 3.75% (inactive).

With `CN1[C@@H]2CC[C@H]1CC(OC(=O)C(O)c1ccccc1)C2` (stereo not given in full), the “activity change, negative = inhibition” value is 16.6% (inactive).

For `CC(O)CN(CCN(CC(C)O)CC(C)O)CC(C)O` (stereo not given), the “activity change, negative = inhibition” value was 2.33% (inactive).

For the compound `N[C@H](C(=O)O)c1ccc(O)cc1`, the “activity change, negative = inhibition” value was 13.5% [at 23.9 µM] (inactive).

With `CCCCCCCCCCCCCCCCCCOCC(O)CO` (stereo not given), the “activity change, negative = inhibition” value is 6.69% (inactive).

With `Nc1ccc(S(=O)(=O)Nc2nccs2)cc1`, the “activity change, negative = inhibition” value is 89.3% (inactive).

As to `CC(CN(C)C)CN1c2ccccc2CCc2ccccc21` (stereo not given), the “activity change, negative = inhibition” value is -0.0591% (inactive).

In the case of `C=CCn1c(=O)n([C@@H]2O[C@H](CO)[C@@H](O)[C@H]2O)c2nc(N)[nH]c(=O)c21`, the “activity change, negative = inhibition” value is 11.3% (inactive).

On to `CC/C=C(\C(=O)N[C@@H]1C(=O)N2C(C(=O)OCOC(=O)C(C)(C)C)=C(COC(N)=O)CS[C@H]12)c1csc(N)n1`, for which the Potency is 15.5 µM (active).

In the case of `[Cl][In]([Cl])[Cl]`, the “activity change, negative = inhibition” value was 1.9% [at 115 µM] (inactive).

Consider `CC[C@H]1CN2CCc3cc(OC)c(OC)cc3[C@@H]2C[C@@H]1C[C@H]1NCCc2cc(OC)c(OC)cc21`, for which the “activity change, negative = inhibition” value is -0.143% (inactive).

On to `Nc1ccc(S(=O)(=O)Nc2ccccc2)cc1`, for which the “activity change, negative = inhibition” value is 3.97% (inactive).

Turning to `CCCCN(CCCC)CC(O)c1cc(Cl)cc2c1-c1ccc(Cl)cc1/C2=C/c1ccc(Cl)cc1` (stereo not given), the Potency is 21.9 µM (active).

`CCCn1cnc2c1c(=O)n(CCCCC(C)=O)c(=O)n2C`: the “activity change, negative = inhibition” value is -4.62% (inactive).

For the compound `Cn1cc[nH]c1=S`, the “activity change, negative = inhibition” value is 3.96% (inactive).

As to `CC(=O)CCC(=O)O`, the “activity change, negative = inhibition” value was 16.2% (inactive).

With `CCC(=O)c1ccc(O)cc1`, the “activity change, negative = inhibition” value was 51% (inactive).

Regarding `O=C(O)Cc1sc(-c2ccccc2)nc1-c1ccc(Cl)cc1`, the Potency was 4.9 µM (active).

Take `CCCCC/C(C=O)=C\c1ccccc1`: the “activity change, negative = inhibition” value was 10.6% (inactive).

On to `Cc1cc(N)c2ccccc2[n+]1CCCCCCCCCC[n+]1c(C)cc(N)c2ccccc21`, for which the “activity change, negative = inhibition” value was 19.9% (inactive).

Regarding `CCCCOc1cc(C(=O)OCCN(CC)CC)ccc1N`, the “activity change, negative = inhibition” value was -0.793% (inactive).
